Reference: PubChem BioAssay (EPA / NIEHS)
Several values for one entry are separate records, joined by “and”; a condition that tells them apart may be missing. Identical values can stand only once. Activity calls are given as the source filed them. The calls were made as follows: active = hit-call score of the fitted dose curve at least 0.9, where 1 is the maximum; inactive = score below 0.9.

Columns and labels:
[1] = read-out: E-selectin (Homo sapiens) (UniProt P16581); assay: BSK_3C_Eselectin: BioMAP Diversity Plus: 3C Assay for Eselectin Biomarker Activity (AID 2283015); conditions: primary human endothelial cells (HUVEC); actives raise or lower the signal
Method in brief: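 Primary human umbilical vein endothelial cells (3C system), read 24 h after compound addition; E-selectin measured by ELISA. Bidirectional curve fitting against DMSO baseline; cytotoxicity by parallel SRB total-protein staining.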

[2] = read-out: Interleukin-1 alpha (IL1a), IL1A (gene 3552); assay: BSK_BE3C_IL1a: BioMAP Diversity Plus: BE3C Assay for Interleukin-1 alpha (IL1a) Biomarker Activity (AID 2283016); conditions: primary human bronchial epithelial cells; actives raise or lower the signal
Method in brief: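 Signal from IL-1a ELISA, taken 24 h after chemical dosing of human bronchial epithelial cells, is compared with DMSO as baseline using bidirectional curve fitting.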

[3] = read-out: Monocyte Chemoattractant Protein-1 (MCP1), CCL2 (gene 6347); assay: BSK_4H_MCP1: BioMAP Diversity Plus: 4H Assay for Monocyte Chemoattractant Protein-1 (MCP1) Biomarker Activity (AID 2283018); conditions: primary human endothelial cells (HUVEC); actives raise or lower the signal
Method in brief: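 Endothelial cells from umbilical vein were treated with test chemical, then after 24 h MCP-1 levels were quantified by ELISA; endpoint values came from bidirectional fitting with DMSO as baseline of activity.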

[4] = read-out: Monokine induced gamma interferon (MIG), CXCL9 (gene 4283); assay: BSK_3C_MIG: BioMAP Diversity Plus: 3C Assay for Monokine induced gamma interferon (MIG) Biomarker Activity (AID 2283021); conditions: primary human endothelial cells (HUVEC); actives raise or lower the signal;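 as to AC50: MIG protein level measured by immunoassay in the treated endothelial cultures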
Method in brief: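 Endothelial primary cells (human umbilical vein) are dosed with test chemical in the 3C system. MIG levels are measured by ELISA at 24 h and fitted in both directions relative to DMSO.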

[5] = BSK_3C_SRB: Viability Assessment in the BioMAP Diversity Plus: 3C Assay (AID 2283023); conditions: primary human endothelial cells (HUVEC);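 also: fitted both ways against DMSO so a hit may be signal rise or drop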
Method in brief: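 Human umbilical vein endothelial cells in the 3C system, treated 24 h. Total protein measured by 0.1% sulforhodamine B staining after 10% TCA fixation, read at 560 nm; bidirectional fit versus DMSO.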

[6] = BSK_4H_SRB: Viability Assessment in the BioMAP Diversity Plus: 4H Assay (AID 2283027); conditions: primary human endothelial cells (HUVEC);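 also: cells exposed to compound for 24 h before staining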;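 as to AC50: curves fitted both ways versus DMSO so AC50 may be loss or gain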
Method in brief: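 Cytotoxicity read-out in primary human endothelial cells: after 24 h compound exposure, cells were TCA-fixed (10%), stained with 0.1% SRB and absorbance taken at 560 nm. Values fitted in both directions relative to DMSO.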

[7] = BSK_BE3C_SRB: Viability Assessment in the BioMAP Diversity Plus: BE3C Assay (AID 2283028); conditions: primary human bronchial epithelial cells
Method in brief: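 Human bronchial epithelial primary cells in confluent culture, 24 h after chemical dosing; total protein by 0.1% SRB staining after 10% TCA fixation, read at 560 nm. Bidirectional fitting versus DMSO baseline.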

[8] = read-out: Thrombomodulin, THBD (gene 7056); assay: BSK_3C_Thrombomodulin: BioMAP Diversity Plus: 3C Assay for Thrombomodulin Biomarker Activity (AID 2283029); conditions: primary human endothelial cells (HUVEC); actives raise or lower the signal
Method in brief: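 Endothelial cells from umbilical vein are dosed with test chemical and incubated 24 h. Thrombomodulin is then quantified by ELISA, with DMSO serving as negative control and activity baseline.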

[9] = read-out: Human Leukocyte Antigen - DR isotype (HLADR), HLA-DRA (gene 3122); assay: BSK_BE3C_HLADR: BioMAP Diversity Plus: BE3C Assay for Human Leukocyte Antigen - DR isotype (HLADR) Biomarker Activity (AID 2283032); conditions: primary human bronchial epithelial cells; actives raise or lower the signal
Method in brief: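 Chemicals are dosed onto BE3C bronchial epithelial cultures of human origin and left 24 h. HLA-DR is then measured by ELISA, and the endpoint is fitted in both directions using DMSO as the activity baseline.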

[10] = read-out: Interferon-gamma inducible Protein 10 (IP10), CXCL10 (gene 3627); assay: BSK_BE3C_IP10: BioMAP Diversity Plus: BE3C Assay for Interferon-gamma inducible Protein 10 (IP10) Biomarker Activity (AID 2283034); conditions: primary human bronchial epithelial cells; actives raise or lower the signal
Method in brief: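 IP-10 quantified by ELISA serves as the endpoint. Cells: primary human bronchial epithelium, read 24 h after compound addition. Activity is derived by bidirectional fitting with DMSO as negative control.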

[11] = read-out: Monokine induced gamma interferon (MIG), CXCL9 (gene 4283); assay: BSK_BE3C_MIG: BioMAP Diversity Plus: BE3C Assay for Monokine induced gamma interferon (MIG) Biomarker Activity (AID 2283035); conditions: primary human bronchial epithelial cells; actives raise or lower the signal;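 also: MIG protein measured by ELISA in BE3C cultures after 24 h of dosing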
Method in brief: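 ELISA quantified MIG after 24 h exposure of primary bronchial epithelial cultures, analysed in both directions relative to DMSO. Cytotoxicity tracked in parallel cultures by sulforhodamine B staining.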

[12] = read-out: Plasminogen activator inhibitor-1 (PAI1), SERPINE1 (gene 5054); assay: BSK_BE3C_PAI1: BioMAP Diversity Plus: BE3C Assay for Plasminogen activator inhibitor-1 (PAI1) Biomarker Activity (AID 2283037); conditions: primary human bronchial epithelial cells; actives raise or lower the signal
Method in brief: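 Values derive from bidirectional fitting against DMSO baseline of PAI-1 levels, measured by ELISA in human bronchial epithelial cells 24 h after compound addition.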

[13] = read-out: urokinase plasminogen activator (uPA), PLAU (gene 5328); assay: BSK_BE3C_uPA: BioMAP Diversity Plus: BE3C Assay for urokinase plasminogen activator (uPA) Biomarker Activity (AID 2283038); conditions: primary human bronchial epithelial cells; actives raise or lower the signal;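 also: uPA protein level quantified by ELISA in cell cultures; uPA read one day after compound addition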
Method in brief: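 Primary human bronchial epithelial cells, uPA measured by ELISA 24 h after dosing. Bidirectional change relative to DMSO; cytotoxicity checked in parallel cultures by sulforhodamine B total-protein staining.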

[14] = read-out: Interleukin-6 (IL6), IL6 (gene 3569); assay: BSK_CASM3C_IL6: BioMAP Diversity Plus: CASM3C Assay for Interleukin-6 (IL6) Biomarker Activity for (AID 2283040); conditions: primary human coronary artery smooth muscle cells; actives raise or lower the signal
[15] = read-out: Interleukin-8 (IL8), CXCL8 (gene 3576); assay: BSK_CASM3C_IL8: BioMAP Diversity Plus: CASM3C Assay for Interleukin-8 (IL8) Biomarker Activity (AID 2283042); conditions: primary human coronary artery smooth muscle cells; actives raise or lower the signal;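 also: IL-8 protein level quantified by ELISA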
[16] = read-out: Human Leukocyte Antigen - DR isotype (HLADR), HLA-DRA (gene 3122); assay: BSK_CASM3C_HLADR: BioMAP Diversity Plus: CASM3C Assay for Human Leukocyte Antigen - DR isotype (HLADR) Biomarker Activity (AID 2283043); conditions: primary human coronary artery smooth muscle cells; actives raise or lower the signal;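 also: cell-surface HLA-DR protein level quantified by ELISA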
[17] = read-out: Monocyte Chemoattractant Protein-1 (MCP1), CCL2 (gene 6347); assay: BSK_CASM3C_MCP1: BioMAP Diversity Plus: CASM3C Assay for Monocyte Chemoattractant Protein-1 (MCP1) Biomarker Activity (AID 2283046); conditions: primary human coronary artery smooth muscle cells; actives raise or lower the signal
[18] = BSK_CASM3C_Proliferation: Cell Proliferation Assessment in the BioMAP Diversity Plus: CASM3C Assay (AID 2283047); conditions: primary human coronary artery smooth muscle cells;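 also: sulforhodamine B total protein stain as relative cell number at 560 nm; sub-confluent cells exposed 48 h before staining; fitted both ways against DMSO so gain or loss of cell number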
[19] = read-out: Thrombomodulin, THBD (gene 7056); assay: BSK_CASM3C_Thrombomodulin: BioMAP Diversity Plus: CASM3C Assay for Thrombomodulin Biomarker Activity (AID 2283051); conditions: primary human coronary artery smooth muscle cells; actives raise or lower the signal;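 also: thrombomodulin protein level measured by ELISA 24 h after dosing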
[20] = read-out: Urokinase-type plasminogen activator receptor (uPAR), PLAUR (gene 5329); assay: BSK_CASM3C_uPAR: BioMAP Diversity Plus: CASM3C Assay for Urokinase-type plasminogen activator receptor (uPAR) Biomarker Activity (AID 2283054); conditions: primary human coronary artery smooth muscle cells; actives raise or lower the signal;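 also: cell-surface uPAR protein level quantified by ELISA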

Measured: AC50

Chain of E-selectin (Homo sapiens) (P16581 whole entry, looked up): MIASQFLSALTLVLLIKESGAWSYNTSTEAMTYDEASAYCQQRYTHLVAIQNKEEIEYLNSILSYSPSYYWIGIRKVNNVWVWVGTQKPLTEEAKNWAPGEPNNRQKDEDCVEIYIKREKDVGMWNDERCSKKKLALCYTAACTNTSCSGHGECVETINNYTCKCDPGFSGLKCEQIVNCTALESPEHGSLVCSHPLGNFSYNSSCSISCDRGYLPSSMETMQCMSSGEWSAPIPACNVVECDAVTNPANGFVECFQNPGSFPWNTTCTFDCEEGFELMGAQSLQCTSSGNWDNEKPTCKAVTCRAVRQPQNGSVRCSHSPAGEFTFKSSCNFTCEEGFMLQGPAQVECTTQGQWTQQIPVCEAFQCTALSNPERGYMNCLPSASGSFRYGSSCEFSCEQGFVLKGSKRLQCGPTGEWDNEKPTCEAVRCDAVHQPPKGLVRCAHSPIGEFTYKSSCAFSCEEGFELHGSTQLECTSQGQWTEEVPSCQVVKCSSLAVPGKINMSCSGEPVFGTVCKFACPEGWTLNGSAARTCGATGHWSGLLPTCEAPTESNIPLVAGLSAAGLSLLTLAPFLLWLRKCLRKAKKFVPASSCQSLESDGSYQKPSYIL

CCCCCCCCCCC1CO1 (stereo not given)
active: [1] 34.8 µM | [2] 31.5 µM | [3] 33.8 µM | [4] 34.4 µM | [5] 35.2 µM | [6] 30 µM | [9] 31.2 µM | [10] 30.6 µM | [17] 6.3 µM | [20] 34.3 µM
inactive: all other assays above

CN(C)c1ccc(C(c2ccccc2)c2ccc(N(C)C)cc2)cc1
active: [1] 3.29 µM | [2] 5.43 µM | [3] 4.5 µM | [5] 9.62 µM | [6] 4.33 µM | [10] 10.7 µM | [12] 10.9 µM | [14] 9.64 µM | [18] 9.42 µM | [19] 1.26 µM
inactive: all other assays above

Cc1cccnc1
inactive: all assays above

Cc1cc(-n2nc3ccc(Cl)cc3n2)c(O)c(C(C)(C)C)c1
active: [5] 0.342 µM
inactive: all other assays above

CN(C)Cc1cc(C(C)(C)C)c(O)c(C(C)(C)C)c1
inactive: all assays above

CC[N+](CC)(CC(=O)Nc1c(C)cccc1C)Cc1ccccc1 (tested in a mixture with another compound)
inactive: all assays above

CCCCCCCCCC/C=C/C1CC(=O)OC1=O (stereo not given)
active: [2] 20 µM | [9] 20 µM | [10] 18.4 µM | [12] 20 µM
inactive: all other assays above

CCC(C)=NO
inactive: all assays above

CCCCCCC(O)CCCCCCCCCCC(=O)OC (stereo not given)
active: [3] 8.39 µM | [10] 9.22 µM
inactive: all other assays above

COC(=O)/C=C\C(=O)OC
active: [1] 13.6 µM | [9] 10.7 µM | [10] 20 µM | [16] 5.11 µM
inactive: all other assays above

CC[N+](CC)(CC(=O)Nc1c(C)cccc1C)Cc1ccccc1
inactive: all assays above

O=C(C(=O)c1ccccc1)c1ccccc1
active: [5] 0.194 µM
inactive: all other assays above

CN(C)CCC(c1ccc(Cl)cc1)c1ccccn1 (stereo not given)
active: [3] 12 µM
inactive: all other assays above

COc1ccc(C(=O)c2ccccc2O)c(O)c1
active: [5] 12.6 µM and 13.7 µM | [12] 24.5 µM and 27.2 µM | [16] 10.9 µM and 5.66 µM
inactive: all other assays above

CCCCC(CC)COC(=O)C=Cc1ccc(OC)cc1 (stereo not given)
active: [1] 27.5 µM and 11.4 µM | [3] 20 µM and 27.4 µM | [5] 31.8 µM and 31.4 µM | [6] 39 µM and 36.8 µM | [8] 9.77 µM and 8.63 µM | [16] 13.9 µM and 7.28 µM
inactive: all other assays above
